# PubChem BioAssay (NCATS)
# Calls of active or inactive are those of the source. Calls follow the shape of the dose curve; as a rule, active = well fitted curve in the direction sought with a large enough effect; inconclusive = small, poorly fitted or top-dose-only effect, or another doubt; inactive = no such curve, though single readings can be large or run the other way.
# Experiment: HepG2 viability counterscreen (readout 2: ATP content) against the NCATS DSHEA and TCM libraries (AID 1794840);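 also: HepG2 cells exposed to substances for about 24 h; 0% is about no effect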
# Settings: ATP content luminescence; series mostly up to 27.3 µM; activity change, negative = cytotoxic: at the top concentration
# Source text: Assay Development and Screening Technology Laboratory (ADST)
# National Center for Advancing Translational Sciences (NCATS), Rockville, MD
# National Institute of Health (NIH), Bethesda, Maryland
# Dietary Supplements and Natural Products have minor oversight of their safety and efficacy. We assembled a collection of Dietary Supplements and Natural Products (DSNP) as well as Traditional Chinese Medicinal (TCM) Plant extracts, which were screened against an in vitro panel of assays, including a liver cytochrome p450 enzyme panel, CAR/PXR signaling pathways, and P-gp transporter assays, to assess their activity. This pipeline facilitated the interrogation of Natural Product-Drug Interaction (NaPDI) through prominent metabolizing pathways. In addition, we compared the activity profiles of the DSNP/TCM substances with those of an approved drug collection. Many of the approved drugs have well-annotated mechanisms of action (MOA) while the MOAs for most of the DSNP and TCM samples remain unknown. Based on the premise that compounds with similar activity profiles tend to share similar targets or MOA, we clustered the library activity profiles to identify overlap with the NCATS Pharmaceutical Collection to predict the MOAs of the DSNP/TCM substances. Overall, we highlight four significant bioactivity profiles (measured by p-values) as examples of this prediction. In addition, to assess broad cytotoxicity, we employed screening against a HepG2 cell line.
# To this end, we profiled both collections for potential CAR and/or PXR activity, employing a previously published 1536-well qHTS assay.
# PROTOCOL TABLE (as described by Inglese J, Shamu CE and Guy RK. 2007)
# SEQUENCE No. (e.g., 1, 2, 3, etc.); PARAMETER (e.g., Cells, Incubation, Reagent, etc.); VALUE; DESCRIPTION.
# 1; Cells; 5 uL; HepG2 cells, white solid-bottom tissue treated Greiner plate.
# 2; Incubation; 4 hrs; 37C, 95% humidity, 5% CO2.
# 3; Compounds; 23 nL; Kalypsis pin tool (Wako USA) equipped with a 1536-well pin head to transfer to the assay plates.
# 4; Incubation; 24 hrs; 37C, 95% humidity, 5% CO2.
# 5; Reagent; 1 uL; GF-AFC substrate.
# 6; Incubation; 30 min; 37C, 95% humidity, 5% CO2.
# 7; Read 1; Fluorescence; EnVision plate reader excitation 380 nm, emission 510 nm.
# 8; Reagent; 3 uL; CellTiter-Glo (Promega).
# 9; Centrifuge; 1000 RPM; 15 seconds.
# 10; Incubation; 30 min; room temperature.
# 11; Read 2; Luminescence; ViewLux plate reader.
# NOTES (numbers refer to Sequence numbers above)
# 1. 5 uL of HepG2 cells at 2 x 10^5 cells/mL (1,000 cells/well) were dispensed into a 1536-well white solid-bottom tissue treated plate (Greiner Bio-One) using a Multidrop Combi dispenser (Thermo Scientific). This assay use both GF-AFC substrate and Cell-Titer Glo (CTG), measuring cellular protease activity and ATP content, respectively.
# 2. Plates were incubated at 37C, 95% humidity, and 5% CO2 for ~4 hours to allow for cell attachment.
# 3. Compounds were transferred (16 nL) via pintool (Wako Automation), for a final concentration range for most substances of 15.6 nM - 31.3 uM.
# 4. Plates were incubated for ~24 hours.
# 5. 1 uL addition of GF-AFC substrate (final concentration 25 uM; MP Biomedicals).
# 6. Plates were incubated at 37C, 95% humidity, and 5% CO2 for 30 minutes.
# 7. After incubation, plates were read for fluorescence intensity (Ex/Em = 380 nm/510 nm) on an EnVision detector (PerkinElmer, Shelton, Connecticut).
# 8. Once the detection for fluorescence was completed, plates were dispensed with 3 uL of CellTiter-Glo (Promega, Madison, WI).
# 9. Plates were centrifuged for 15 seconds at 1,000 RPM's.
# 10. Plates were incubated for 30 minutes at room temperature.
# 11. Plates were then read for luminescence intensity on a ViewLux detector.
# Inglese J, Shamu CE and Guy RK, Reporting data from high throughput screening of small molecule libraries, Nature Chemical Biology, 2007, 3(8): 438-441. doi.org/10.1038/nchembio0807-438.
row,SMILES,"activity change, negative = cytotoxic"
1,COC1=C(OC)C(=O)C(C/C=C(\C)CC/C=C(\C)CC/C=C(\C)CC/C=C(\C)CC/C=C(\C)CC/C=C(\C)CC/C=C(\C)CC/C=C(\C)CC/C=C(\C)CCC=C(C)C)=C(C)C1=O,-0.519% (inactive)
2,Oc1ccc(/C=C/c2cc(O)cc(O)c2)cc1,0.981% (inactive)
3,CC/C=C\C/C=C\C/C=C\C/C=C\C/C=C\C/C=C\CCC(=O)O,-8.17% (inactive)
4,Oc1cccc(O)c1O,2.43% (inactive)
5,C=C1CC[C@H](O)C/C1=C\C=C1/CCC[C@]2(C)[C@@H]([C@H](C)CCCC(C)C)CC[C@@H]12,-1.9% (inactive)
6,CCCCC/C=C\C/C=C\C/C=C\CCCCC(=O)O,-4.42% [at 3.42 µM] (inactive)
7,CC(C)=CCC/C(C)=C/C=C/C(C)=C/C=C/C(C)=C/C=C/C=C(C)/C=C/C=C(C)/C=C/C=C(\C)CCC=C(C)C,-3.69% (inactive)
8,CCCCCCCCCCCC(=O)OCC(O)CO (stereo unspecified),8.98% (inactive)
9,O=C(O)/C=C/c1ccccc1,-0.375% [at 46.6 µM] (inactive)
10,C=C1CC[C@H](O)CC1=C/C=C1\CCC[C@]2(C)[C@@H]([C@H](C)/C=C/[C@H](C)C(C)C)CC[C@@H]12,4.43% (inactive)
11,CC/C=C\C/C=C\C/C=C\C/C=C\C/C=C\CCCC(=O)O,1.91% (inactive)
12,CC1=CCC2CC1C2(C)C (stereo unspecified),1.81% (inactive)
13,CC[C@H](CC[C@@H](C)[C@H]1CC[C@H]2[C@@H]3CC=C4C[C@@H](O)CC[C@]4(C)[C@H]3CC[C@]12C)C(C)C,-4.52% (inactive)
14,Cc1ncc(C[n+]2csc(CCO)c2C)c(N)n1,-2.41% (inactive)
15,CC(C)=CCC/C(C)=C/CC/C(C)=C/CC/C(C)=C/CC1=C(C)C(=O)c2ccccc2C1=O,-4.17% (inactive)
16,CC/C=C\C/C=C\C/C=C\CCCCCCCC(=O)O,-9.15% (inactive)
